KinaseGlo FLuc: Counterscreen for Luciferase (Kinase-Glo TM) Inhibition | Kinase-Glo luciferase, ATP luminescence, 8 min | Potency, µM (series often up to 38.3 µM), without a hit: at the highest dose activity change, negative = inhibition, most hits filed as inhibitors | Luciferin 4-monooxygenase (Photuris pensylvanica), Q27757 | 200,000 compounds, 0.28% hits; also: % is scaled to controls: 0 for no effect and ±100 for the full control effect; nearly all actives have a fitted effect of over 60% in size
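Kinase-Glo luciferase light output from ATP and luciferin was measured with 10 uM ATP, within the enzyme's linear range. Buffer: 50 mM imidazole pH 7.2, 50 mM KCl, 7 mM MgCl2, 0.01% Tween 20, 0.05% BSA; luminescence read after 8 min at ambient temperature.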
SMN2 splice enh: qHTS Assay for Enhancers of SMN2 Splice Variant Expression | HEK293 SMN2-luciferase splicing reporter, luminescence, 30-36 h | Potency, µM (highest dose often 46.1 µM), inactives show at the top dose activity change, positive = activation, actives largely listed as activators | 210,000 compounds, 2.8% hits | AID 1458, 2008; also: % of control where 0% means no effect; nearly all actives have a fitted effect of over 55% in size
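qHTS luciferase splicing reporter: luminescence rises when SMN2 exon 7 is included in transfected HEK293 cells. Compound exposure lasted 30-36 h at 37C, with 4.5 mM final sodium butyrate as control, followed by a ONE-Glo read.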
FLuc modulator: qHTS profiling assay for firefly luciferase inhibitor/activator using purifed enzyme and Km concentrations of substrates (counterscreen for miR-21 project). Luciferin 4-monooxygenase (Photinus pyralis), P08659. 360,000 compounds, 6.9% hits. Potency, µM (top dose mostly 57.5 µM), for inactives: at the highest dose activity change, negative = inhibition, most hits filed as inhibitors. purified FLuc, Km substrates, luminescence inhibition;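 also: plate controls were vehicle for no effect and reference inhibitor for full effect; nearly all actives have a fitted effect of over 55% in size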
Target sequence (P08659 whole entry, looked up): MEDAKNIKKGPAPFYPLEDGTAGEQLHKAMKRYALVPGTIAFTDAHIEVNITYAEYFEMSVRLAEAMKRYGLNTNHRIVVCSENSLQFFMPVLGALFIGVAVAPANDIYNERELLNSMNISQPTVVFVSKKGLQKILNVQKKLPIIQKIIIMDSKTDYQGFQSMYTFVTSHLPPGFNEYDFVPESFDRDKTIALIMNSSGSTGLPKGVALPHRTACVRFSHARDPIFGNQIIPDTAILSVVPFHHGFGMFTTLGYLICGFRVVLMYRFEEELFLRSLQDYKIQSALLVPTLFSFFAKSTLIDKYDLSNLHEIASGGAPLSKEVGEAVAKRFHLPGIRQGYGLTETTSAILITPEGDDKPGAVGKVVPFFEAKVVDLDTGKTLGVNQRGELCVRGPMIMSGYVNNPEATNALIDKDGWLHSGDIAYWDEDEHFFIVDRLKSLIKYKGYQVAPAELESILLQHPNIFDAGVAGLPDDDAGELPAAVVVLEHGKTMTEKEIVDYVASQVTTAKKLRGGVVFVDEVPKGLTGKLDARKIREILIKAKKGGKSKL
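Biochemical qHTS of compounds, final roughly 60 µM downward over six points, against 10 nM purified firefly luciferase using Km concentrations of substrates (10 uM D-luciferin, 10 uM ATP) in Tris acetate pH 7.5 buffer; luminescence output.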
NPC1 promoter act: qHTS Assay for NPC1 Promoter Activators; 320,000 compounds, 2.4% hits; Huh7 NPC1 promoter luciferase reporter, 24 h; Potency, µM (titrated, usually from 9.22 µM), for the others: at the top dose activation, usual class: activators; also: % of control where 0% means no effect; nearly all actives have a fitted effect of over 60% in size
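Huh7 cells stably carrying NPC1 promoter–luciferase, plated in Opti-MEM with 10% FBS for 2 h, were exposed to compound in DMSO for 24 h at 37 °C; luciferase reagent was added for 10 min and luminescence read.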
Rab9 prom act: qHTS Assay for Rab9 Promoter Activators; Huh7 Rab9 promoter-luciferase reporter, luminescence, 24 h; Potency, µM (series often up to 9.22 µM), inactives show at the highest dose activation, negative = inhibition, actives largely listed as activators; 320,000 compounds, 2.8% hits; AID 485297, 2010; also: % of control where 0% means no effect; nearly all actives have a fitted effect of over 60% in size
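Huh7 cells stably carrying Rab9 promoter–luciferase reporter, plated 1500 cells/well, compound added after 2 h and incubated 24 h at 37 °C; luciferase luminescence then read after 10 min with detection reagent.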
ELG1 genotoxic: qHTS screen for small molecules that induce genotoxicity in human embryonic kidney (HEK293T) cells expressing luciferase-tagged ELG1; 330,000 compounds, 1.3% hits; Potency, µM (series often up to 46 µM), for the others: at the highest dose activity change, positive = activation, actives largely listed as activators; HEK293T ELG1-luciferase reporter, luminescence, 16 h; AID 504466, 2011; also: % of control where 0% means no effect; nearly all actives have a fitted effect of over 60% in size
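DMSO vehicle served as control against compound-treated ELG1-luciferase HEK293T cells; exposure lasted 16 hr at 37 °C and 5% CO2, followed by ONE-Glo luminescence detection after 30 min.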
Active calls of the source: *; ? = inconclusive; . = no result shown; [ ] = dose if it differs, or a comment. Shown are actives, neighbours in structure and some others; about 7.3% of the full set was active somewhere. Calls follow the shape of the dose curve; as a rule, active = well fitted curve in the direction sought with a large enough effect; inconclusive = small, poorly fitted or top-dose-only effect, or another doubt; inactive = no such curve, though single readings can be large; an effect the other way counts as inactive or inconclusive. Potency is read from the fitted curve at half-maximal effect.

SMILES	KinaseGlo FLuc	SMN2 splice enh	FLuc modulator	NPC1 promoter act	Rab9 prom act	ELG1 genotoxic
O=C(CCSCc1ccccc1)Nc1ccc2c(c1)OCCO2	-1%	.	9.5µM*	-2%	10%	7%
O=C(NN=C1CCCC1)c1n[nH]c2c1CCCC2	13µM*	22µM*	5.4µM*	2.5µM*	0.63µM*	?
CNc1c([N+](=O)[O-])cnn1-c1ccccc1Cl	-2%	6%	15µM*	21%	15%	11%
CC(Oc1ccc(Cl)cc1Cl)c1nc(-c2ccccn2)no1 (configuration not stated)	1%	28%	15µM*	?	?	?
Cc1ccccc1CNC(=O)c1cccc(NC(=O)N2CCSc3ncccc32)c1	.	.	-11%	.	.	.
CC(C)CC1NC(=O)N(CC(=O)c2ccc3c(c2)OCCO3)C1=O (configuration not stated)	7%	13µM*	11µM*	2.8µM*	1.1µM*	?
O[C@H]([C@H](O)[C@@H](O)c1nc2ccccc2[nH]1)[C@@H](O)c1nc2ccccc2[nH]1	-3%[7.66 µM]	-5%[9.22 µM]	.	.	.	.
CC(CNC(=O)C1CCN(Cc2cc3ccccc3n2Cc2ccccc2)CC1)c1ccccc1 (configuration not stated)	.	.	2%	.	.	.
COc1cc2c(cc1OC)C(COc1ccccc1OC)N(C(=O)CC(C)C)CC2 (configuration not stated)	.	.	-3%	.	.	.
CN(C)CCCNC(=O)c1ccc(-c2cc(O)c3ncccc3c2)cc1	.	.	-3%	-4%	-6%	14%
O=C(COC(=O)c1ccccc1-n1cnnn1)c1ccc(F)cc1	.	.	6µM*	6%	-3%	?
Cc1cc(Nc2ccc(N(C)C)cc2)n2ncnc2n1	.	.	17µM*	-1%	-2%	10%
N/C(=N\OC(=O)C1CCCCC1)c1cccc([N+](=O)[O-])c1	-10%	10%	11µM*	11%	24%	?
CCCCN(CC)C(=O)c1nn(C)c2c1CSc1ccccc1-2	.	.	6%	.	.	.
O=C(CSCCO)Nc1ccc(C2CCCCC2)cc1	0%	-12%	12µM*	-5%	-6%	?
CCOc1ccc(N(C)C(CNS(=O)(=O)c2ccccc2)c2ccccc2)cc1 (configuration not stated)	.	-27%	-1%	.	.	.
Cc1cccc(N2CCN(S(=O)(=O)c3c(C(=O)N4CCC(C)CC4)c(C)n(C)c3C)CC2)c1C	.	.	-4%	.	.	.
COc1ccc(OC)c(NC(=O)c2ccccc2NC(=O)c2ccco2)c1	.	.	?	7%	0%	-6%
C=C(C)Cn1cnc2c(oc3nc4c(cc32)CCCC4)c1=O	.	.	21µM*	2.5µM*	1.6µM*	?
O=C(CSc1nc2c([nH]c3ccccc32)c(=O)n1-c1ccc(F)cc1)NCc1ccc(F)cc1	.	.	-1%	.	.	.
CC(C)c1cc(-c2nc(-c3ccc(Cl)cc3)no2)n[nH]1	.	.	9.5µM*	.	.	.
COc1ccc(OC)c(NC(=O)Cn2cnc3sc(C)c(S(=O)(=O)N4CCN(c5ccccc5OC)CC4)c3c2=O)c1	.	8%	-1%	.	.	.
COc1ccc(-n2nc(C)cc2N)cc1	-3%	.	-4%	0%	-1%	0%
COc1ccccc1NC(=O)CN1C(=O)CC(c2ccc(C)c(C)c2)=Nc2ccccc21	.	.	13µM*	.	.	.
CCC1(c2ccc(Cl)cc2)NC(=S)N(c2ccc(C)cc2)N1 (configuration not stated)	2%	-55%	17µM*	7%	19%	?
SMILES	KinaseGlo FLuc	SMN2 splice enh	FLuc modulator	NPC1 promoter act	Rab9 prom act	ELG1 genotoxic
CCn1c(SCC(=O)Nc2ccc(-c3nc4ccc(C)cc4s3)cc2)nnc1-c1ccccc1	0%	0.56µM*	?	?	0.63µM*	?
Cc1csc(NC(=O)CSc2nc3sc(C)c(C)c3c(=O)[nH]2)n1	1%	13%	0%	0%	3%	12%
CC(C)c1ccc(C(=O)Nc2ccc(-c3nc4ccccc4s3)c(Cl)c2)cc1	.	?	-10%	.	.	.
Cc1ccc(Cn2cccc(-c3nc4ccccc4s3)c2=O)cc1	2%	7.1µM*	2.1µM*	2.8µM*	2.2µM*	6%
COc1ccc(-c2noc(-c3cc(Cl)ccc3Cl)n2)cc1OC	4%	-7%	5%	16%	11%	3%
Cc1cc(C)c(NC(=O)CCn2c(=O)c3cccn3c3cccnc32)c(C)c1	.	.	0%	.	.	.
O=C(Nc1cccnc1)c1cccs1	-1%	8.9µM*	1%	-24%	-4%	0%
O=C(CCCc1ccccc1)Nc1cccc([N+](=O)[O-])c1	.	.	?	3.5µM*	?	?
Cc1ccccc1NC(=O)c1ccc2c(c1)C(=O)N(CC(C)C)C2=O	.	.	-8%	-4%	5%	1%
O=C(c1cc2c(s1)CCCC2)n1cccn1	-4%	-1%	21µM*	-1%	-6%	5%
Cc1ccc(NC(=O)Cn2ncn3c(cc4ccccc43)c2=O)cc1C	.	-22%	-9%	.	.	.
COc1ccc(/C=C/C(=O)CC(=O)/C=C/c2cccc(O)c2OC)cc1O	.	21%	.	.	.	.
Cc1cc(C)n(CCc2nc(-c3cc4ccccc4o3)cs2)n1	1%	-36%	17µM*	20%	21%	10%
Cc1nn(-c2ccccc2)c(-n2cccc2)c1C(=O)NCCCN1CCN(c2ccccc2F)CC1	.	-14%	-9%	.	.	.
Brc1ccccc1Cn1cnc2ccccc21	.	.	2%	-1%	-2%	-1%
COc1cc(OC)c(NC(=O)c2cc(C(C)=O)n3ccccc23)cc1Cl	.	.	-2%	.	.	.
CC(C)(C)c1ccc(NC(=O)Nc2ccc(F)cc2)cc1	0%	13µM*	2.4µM*	1.8µM*	2.5µM*	?
O=C(NNC(=O)c1cc2ccccc2o1)c1ccc(F)cc1	.	.	17µM*	0%	1%	11%
COc1cc(-c2nnn(CC(=O)NC3CCS(=O)(=O)C3)n2)ccc1OCc1ccccc1 (configuration not stated)	0%	?	12µM*	?	18%	?
Cc1cc(C)c2c(CC(=O)N(Cc3ccccc3)C3CCS(=O)(=O)C3)coc2c1 (configuration not stated)	.	2%	2%	.	.	.
O=C(Cn1cc(S(=O)(=O)Cc2ccccc2Cl)c2ccccc21)Nc1cccc(C(F)(F)F)c1	.	.	-5%	.	.	.
O=C(/C=C/c1ccc(OCc2ccccc2)cc1)c1cccs1	0%	.	.	.	.	.
O=C(Nc1cc(Cl)cc(Cl)c1)c1cc(S(=O)(=O)N2CCc3ccccc3C2)ccc1F	.	.	3%	.	.	.
CC(=O)NC(=S)Nc1ccc(NC(=S)NC(=O)c2cccs2)cc1	.	.	3%	-1%	-5%	-9%
CCOCCCNC(=O)c1ccc2c(=O)n(CCc3ccc(OC)c(OC)c3)c(=O)[nH]c2c1	.	.	-3%	.	.	.
